CYP2C9 activ: CYP2C9 (human) activation; activation factor at 5 µM; AID 1024; recombinant CYP2C9, luciferin-H conversion, luminescence; hits give high values; factor 1 = untreated enzyme, 0 = blocked; 96,000 compounds, 1.4% hits;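 active means activation factor of 2 or more for CYP2C9 at a 5 µM dose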;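 further: 0 = sulfaphenazole-blocked wells and 1 = vehicle-only wells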
Target sequence (P11712 whole entry, looked up): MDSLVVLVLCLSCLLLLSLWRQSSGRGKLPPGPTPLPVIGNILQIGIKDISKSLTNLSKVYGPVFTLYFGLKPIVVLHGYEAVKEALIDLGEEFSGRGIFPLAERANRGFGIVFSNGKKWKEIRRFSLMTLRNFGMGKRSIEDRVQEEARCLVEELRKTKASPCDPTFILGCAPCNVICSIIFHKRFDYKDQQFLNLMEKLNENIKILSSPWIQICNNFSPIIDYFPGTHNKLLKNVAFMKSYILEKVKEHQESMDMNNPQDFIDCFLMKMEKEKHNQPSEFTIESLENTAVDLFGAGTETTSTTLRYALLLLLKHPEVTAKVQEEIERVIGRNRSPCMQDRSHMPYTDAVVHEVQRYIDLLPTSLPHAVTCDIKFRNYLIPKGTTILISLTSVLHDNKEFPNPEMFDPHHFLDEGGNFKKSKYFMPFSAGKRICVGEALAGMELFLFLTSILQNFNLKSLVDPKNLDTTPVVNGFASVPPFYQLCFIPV
CYP2C19 act: activators of human cytochrome P450 2C19 | P33261 | recombinant CYP2C19, luciferin-H EGE luminescence; hits give high values; 0 = fully inhibited enzyme, 1 = untreated enzyme | activation factor at 5 µM | 96,000 tested, under 10 active | AID 1025;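 active means activation factor of at least 2 at 5 µM in the primary screen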;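 further: 0 = wells with 2.5 mM tranylcypromine and 1 = vehicle-only wells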
CYP2C19 inhib: inhibitors of human CYP2C19; P33261; CYP2C19 Supersomes, luciferin-H EGE luminescence, 30 min; inhibition, % at 5 µM; 96,000 compounds, 21% hits;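 active means CYP2C19 inhibition above a set limit at 5 µM in the primary screen, cut at about 50% in these data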;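 further: plate controls were negative control wells for no effect and 2.5 mM tranylcypromine positive control for full effect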
CYP2C9 inhib: inhibitors of human CYP2C9. CYP2C9 Supersomes, luciferin-H conversion, luminescence. inhibition, % at 5 µM. 96,000 compounds, 20% hits;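 active means blocking of liver enzyme CYP2C9 beyond about 50% at 5 µM, limit read from the data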
D1 allo mod: allosterically modulates the human D1 dopamine receptor. B-score at 10 µM. 58,000 compounds, 5.9% hits. P21728. HEK293 D1, CRE-luciferase, dopamine EC30 potentiation; actives deviate in either direction;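 active means luminescence count or its row- and column-corrected plate score outside the 99.7% band of the plate's sample wells, on either side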
hDAT+cocaine: modulates human dopamine transporter uptake under cocaine | Q01959 | LLC-PK1 hDAT cells, [14C]-dopamine uptake with cocaine IC80; actives deviate in either direction | B-score at 10 µM | 110,000 compounds, 1.3% hits | AID 449768;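 active means Z score or B-score, a plate-position-corrected score, falls beyond the plate's 99.7% confidence bounds, in either direction; inactive means both scores lie inside the 99.7% bounds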;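 further: scored against the spread of the other compound wells on the same plate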
An asterisk follows results filed as active; . = no result given. This is a sample that favours compounds with a hit; in the whole collection about 28% have one here.

SMILES	CYP2C9 activ	CYP2C19 act	CYP2C19 inhib	CYP2C9 inhib	D1 allo mod	hDAT+cocaine
O=S(=O)(c1ccccc1Cl)N1CCCC1c1nc(-c2ccccc2Cl)no1 (stereo not given)	0.9	0.4	58*	13	.	0.016
Cc1nn(C)c(Oc2ccccc2)c1CCNS(=O)(=O)c1ccc(Cl)cc1	0.2	0	97*	80*	.	1.3
O=C(COc1ccc(Br)cc1)N1CCCCCC1	0.7	0.1	94*	31	0.84	-1
O=C(OCCN1C(=O)c2ccccc2C1=O)c1cc(=O)[nH]c2ccccc12	0.8	0.7	25	20	0.54	-0.51
CC1CN(C(=O)c2ccc(COCC(F)(F)F)o2)CC(C)O1 (stereo not given)	1.2	1	4	-19	-0.38	-0.25
COC(=O)c1ccccc1NC(=O)Nc1nnc(N2CCCCC2C)s1 (stereo not given)	.	.	.	.	-0.14	.
O=C1C2C3C=CC(C3)C2C(=O)N1c1n[nH]c(CCc2ccccc2)n1 (stereo not given)	1	1	-2	2	-0.42	-0.054
Cc1n[nH]c(C)c1N1C(=O)c2cccc3c(N4CCCCCC4)ccc(c23)C1=O	0	0.2	83*	97*	1.4	1.4
Cc1ccc(-c2ccc(/C=N/N3C(=O)C4C5C=CC(C6CC56)C4C3=O)o2)c([N+](=O)[O-])c1 (stereo not given)	0.9	0.9	10	11	.	0.92
CCOCCCNC(=S)NCCNc1nc2c(C)cccc2cc1C#N	1.3	0.7	35	-34	.	0.21
Cc1snc(S(=O)(=O)/C(C#N)=N/Nc2cccc(C(F)(F)F)c2)c1C#N	0	0.9	12	99*	.	-0.71
Nn1c(SCC(=O)Nc2ccc3c(c2)OCO3)nnc1-c1ccncc1	0.8	1	-2	22	-0.57	.
CCC(=O)N1CCN(c2cc3c(cc2F)c(=O)c(C(=O)O)cn3CC)CC1	.	.	.	.	0.94	.
O=C(CN(Cc1ccco1)C(=O)CNS(=O)(=O)c1ccc(F)cc1)NCc1ccc(F)cc1	1	1	-3	-3	-0.039	-0.013
Cc1ccc(NS(=O)(=O)c2ccc(NC(=O)c3cccs3)cc2)cc1	0.5	0.7	32	51*	.	-1.2
CC(C)(C)NC(=O)CSc1nnc(-c2ccccn2)n1-c1ccccc1	1	0.5	53*	1	-0.32	1.3
COC(=O)Cn1ncc2c3ccccc3n(Cc3ccccc3)c2c1=O	0.7	0.7	34	30	.	-0.32
O=C(NCc1ccncc1)C(F)(F)C(F)(F)C(=O)NCc1ccncc1	0.1	0.5	46	93*	.	-1.9
Cc1cc(Nc2cc(C(=O)O)ccc2C)n2ncnc2n1	1	1	-2	1	-0.54	-1
O=C(COC(=O)Cc1cn2ccsc2n1)Nc1nc2ccccc2s1	0.7	0.9	12	26	-1.7	-1.1
CCC1CCCCN1C(=O)CSc1nc2ccsc2c(=O)n1Cc1ccccc1 (stereo not given)	0.3	0.5	50*	70*	.	0.66
CS(=O)(=O)Nc1ccccc1C(=O)Nc1ccccc1Cl	.	.	.	.	.	-0.62
CCn1c(CN2CCN(c3ccc(Cl)cc3)CC2)nc2ccccc21	.	.	.	.	.	0.15
COc1ccc(OCC(=O)NC(=S)N2CCCc3ccccc32)cc1	0.6	0.4	64*	41	.	0.49
CCCCN(Cc1cc2ccccc2[nH]c1=O)C(=O)c1ccccn1	1.1	1	-4	-14	.	-0.49
O=C1OC(C(=O)Nc2nccs2)Cc2ccccc21 (stereo not given)	0.6	0.6	44	40	.	1.6
O=C(NCCN1CCOCC1)c1cc2c(=O)n3ccccc3nc2n1Cc1ccccc1	0.6	0.5	55*	44	0.93	1.1
CN(C)c1ccc(C2C=C(c3ccc(Cl)cc3OC(F)F)Nc3ncnn32)cc1 (stereo not given)	0.1	0	99*	94*	-0.18	0.21
COc1ccccc1N=c1scc(-c2ccc3c(c2)NC(=O)CO3)n1CC1CCCO1 (stereo not given)	0.8	0.7	27	21	-2.8*	0.55
Cc1ccc(C(=O)N2CCN(c3ccc(NC(=S)NC(=O)Cc4ccccc4)cc3)CC2)cc1	0.5	0.7	30	52*	.	0.31

High-throughput results: PubChem, several laboratories
